20 molecules from PubChem BioAssay can be followed below.

The nature of experiment [1]: antimalarial activity against Dd2 strain (AID 2302;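 active means growth inhibition above 50% at the single 2 µM test dose, taken to imply half-maximal potency below 2 µM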;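 further: 0% = DMSO untreated growth and 100% = chloroquine plus artemisinin killed control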). The settings on record: P. falciparum Dd2 in RBCs, LDH growth readout, 72 h; at 2 µM; active compounds read high.
Experiment [2] is described as follows: human hepatoma cell viability loss – ATP luminescence, cytotoxicity control for P. falciparum antimalarial project, primary screen (AID 2303;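 active means inhibition above 50%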;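 further: 0% = DMSO wells and 100% = digitonin-killed cells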). The settings on record: HepG2 viability, 24-48 h, at 10 µM, active compounds read high.
Experiment [3] has as its target L-lactate dehydrogenase (Plasmodium falciparum (isolate CDC / Honduras)) (UniProt Q27743). Kind of experiment: PfLDH activity inhibition – cell lysate, 3D7 strain, counter-screen for P. falciparum growth inhibition project (AID 2304).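 Further: 0% = vehicle and 100% = reference inhibitor.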 The settings on record: P. falciparum 3D7 crude extract, LDH APAD/NBT absorbance; at 2 µM; active compounds read high. For orientation: A counterscreen serves to expose hits that act by an unwanted route or on another target.

Experiment [4] in a line: inhibition of 3D7 malaria parasite growth – strain 3D7 (AID 2306).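 Further: 0% = DMSO wells and 100% = chloroquine plus artemisinin control wells.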 The settings on record: P. falciparum 3D7 erythrocytic growth, LDH absorbance, 72 h; at 2 µM; active compounds read high.
Experiment [5] deals with Calcium-dependent protein kinase 1 (Plasmodium falciparum (isolate 3D7)) (UniProt P62344). Kind of experiment: PfCDPK1 kinase inhibitors, biochemical, TCAMS library (AID 1159585; cut-off not given, nearly all actives have IC50 up to about 0.98 µM;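 further: inhibitors leave more ATP so luminescence rises with inhibition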). The settings on record: recombinant PfCDPK1, Kinase-Glo ATP depletion luminescence. Background: Kinase-Glo measures the ATP left after a reaction by luminescence.
Chain of Calcium-dependent protein kinase 1 (Plasmodium falciparum (isolate 3D7)) (P62344 whole entry, looked up): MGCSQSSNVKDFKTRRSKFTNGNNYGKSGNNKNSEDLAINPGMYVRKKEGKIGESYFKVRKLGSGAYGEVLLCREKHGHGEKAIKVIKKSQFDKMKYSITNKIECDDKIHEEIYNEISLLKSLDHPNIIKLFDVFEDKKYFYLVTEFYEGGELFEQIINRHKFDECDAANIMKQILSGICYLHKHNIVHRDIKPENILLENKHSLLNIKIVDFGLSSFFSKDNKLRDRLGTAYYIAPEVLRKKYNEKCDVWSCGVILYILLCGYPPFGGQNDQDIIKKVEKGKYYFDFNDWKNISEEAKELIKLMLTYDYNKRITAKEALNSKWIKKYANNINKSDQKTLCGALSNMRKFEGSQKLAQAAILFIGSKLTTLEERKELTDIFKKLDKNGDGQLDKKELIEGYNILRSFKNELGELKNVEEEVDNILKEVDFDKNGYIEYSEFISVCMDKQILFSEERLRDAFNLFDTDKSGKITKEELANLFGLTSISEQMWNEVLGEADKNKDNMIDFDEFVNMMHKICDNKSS
For experiment [6], the target named is Plasmodium falciparum protein kinase 6 (PK6, PF3D7_1337100) (UniProt Q8IDW1). Kind of experiment: PfPK6 kinase inhibitors, biochemical, TCAMS library (AID 1159586). The settings on record: recombinant PfPK6, Kinase-Glo ATP depletion luminescence.
Chain of Plasmodium falciparum protein kinase 6 (PK6, PF3D7_1337100) (Q8IDW1 1-305): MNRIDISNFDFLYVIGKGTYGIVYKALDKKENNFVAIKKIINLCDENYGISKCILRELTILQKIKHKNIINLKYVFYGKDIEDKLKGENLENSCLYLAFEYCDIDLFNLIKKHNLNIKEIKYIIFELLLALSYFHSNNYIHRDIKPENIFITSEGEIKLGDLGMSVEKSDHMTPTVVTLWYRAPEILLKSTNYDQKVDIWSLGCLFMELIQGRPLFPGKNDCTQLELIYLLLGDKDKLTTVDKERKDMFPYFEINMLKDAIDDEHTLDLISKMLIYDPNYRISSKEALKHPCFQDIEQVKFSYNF
Experiment [7] deals with Protein kinase 7 (PK7), Plasmodium falciparum 3D7 (PF3D7_0213400) (UniProt Q7YTF7). The experiment in a line: inhibition of Plasmodium PK7 catalytic activity – biochemical, TCAMS antimalarial set, Kinase-Glo luminescence (AID 1159587). The settings on record: recombinant PfPK7, Kinase-Glo ATP depletion luminescence.
Chain of Protein kinase 7 (PK7), Plasmodium falciparum 3D7 (PF3D7_0213400) (Q7YTF7 1-343): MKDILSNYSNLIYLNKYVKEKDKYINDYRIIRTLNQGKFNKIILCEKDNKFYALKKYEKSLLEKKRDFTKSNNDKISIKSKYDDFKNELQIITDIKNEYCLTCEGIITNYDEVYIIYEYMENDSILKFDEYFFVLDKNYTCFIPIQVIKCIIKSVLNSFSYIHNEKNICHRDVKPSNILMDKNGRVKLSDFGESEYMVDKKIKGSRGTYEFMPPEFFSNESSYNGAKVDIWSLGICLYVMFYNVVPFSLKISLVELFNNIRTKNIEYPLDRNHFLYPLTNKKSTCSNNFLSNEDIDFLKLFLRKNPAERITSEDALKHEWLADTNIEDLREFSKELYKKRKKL
In experiment [8] the target is Calcium-dependent protein kinase 4 (Plasmodium falciparum (isolate 3D7)) (UniProt Q8IBS5). The experiment in a line: PfCDPK4 kinase inhibitors, biochemical, TCAMS library (AID 1159588; cut-off not given, nearly all actives have IC50 up to about 0.91 µM). The settings on record: recombinant PfCDPK4, Kinase-Glo ATP depletion luminescence.
Chain of Calcium-dependent protein kinase 4 (Plasmodium falciparum (isolate 3D7)) (Q8IBS5 whole entry, looked up): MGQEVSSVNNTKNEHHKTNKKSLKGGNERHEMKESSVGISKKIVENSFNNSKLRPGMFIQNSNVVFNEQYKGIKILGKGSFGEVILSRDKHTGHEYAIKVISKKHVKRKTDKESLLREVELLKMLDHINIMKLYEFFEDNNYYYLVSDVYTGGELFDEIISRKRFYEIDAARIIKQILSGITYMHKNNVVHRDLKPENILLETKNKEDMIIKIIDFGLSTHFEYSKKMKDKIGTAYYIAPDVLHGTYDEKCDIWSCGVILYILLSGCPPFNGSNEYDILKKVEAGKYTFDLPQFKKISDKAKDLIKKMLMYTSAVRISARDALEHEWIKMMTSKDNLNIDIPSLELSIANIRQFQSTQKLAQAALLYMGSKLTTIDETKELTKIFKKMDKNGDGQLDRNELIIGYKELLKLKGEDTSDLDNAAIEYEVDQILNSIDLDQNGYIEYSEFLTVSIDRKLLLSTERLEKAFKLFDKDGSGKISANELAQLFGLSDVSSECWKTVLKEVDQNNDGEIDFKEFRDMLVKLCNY

Unmarked numbers belong to inactive results. For some of these results: Results with a measured potency or affinity are listed apart. Calls of active or inactive are those of the source. Unless noted, how the calls were made is not given here.

Chain of L-lactate dehydrogenase (Plasmodium falciparum (isolate CDC / Honduras)) (Q27743 whole entry, looked up): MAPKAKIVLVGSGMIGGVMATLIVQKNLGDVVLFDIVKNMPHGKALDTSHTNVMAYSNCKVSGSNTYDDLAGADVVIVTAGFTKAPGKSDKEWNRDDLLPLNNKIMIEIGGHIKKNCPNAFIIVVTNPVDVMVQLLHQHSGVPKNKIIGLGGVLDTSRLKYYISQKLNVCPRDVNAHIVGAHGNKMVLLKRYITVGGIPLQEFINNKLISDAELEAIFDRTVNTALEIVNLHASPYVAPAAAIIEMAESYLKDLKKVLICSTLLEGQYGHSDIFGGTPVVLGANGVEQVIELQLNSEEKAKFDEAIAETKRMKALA

What is called inhibition is the drop in the measured response relative to a control, in per cent. On to `O=C(Cc1cnc[nH]1)Nc1cccc(-c2ccc(-c3nc4ccc(F)cc4[nH]3)cc2)c1`, for which the figures for the growth inhibition in experiment [1] and in experiment [4] were 84% (active) and 100% (active), respectively. In addition, the figures for the inhibition in experiment [2] and in experiment [3] were 4% and -7%, respectively. Also, the outcome in experiment [5], in experiment [6], in experiment [7] and in experiment [8] was inactive.

In the case of `O=C(NCCc1ccccc1)N(Cc1cccc(-c2ccc(CNCc3ccc4c(c3)OCO4)cc2)c1)C1CCN(Cc2ccccc2)CC1`, the growth inhibition in experiment [1] was 70% (active); in experiment [4] it was 94% (active). Moreover, the inhibition in experiment [2] is 11%; in experiment [3], -2%. Further, the result in experiment [5], in experiment [6], in experiment [7] and in experiment [8] was inactive.

Turning to `CCC(CC)(Cc1ccccc1)NC(=O)[C@H](CC(C)C)Nc1ccc(C#N)c2ccccc12`, the growth inhibition was 73% (active) in experiment [1] and 90% (active) in experiment [4]. Besides, the inhibition in experiment [2] was 57% (active); in experiment [3], -1%. Further, the result in experiment [5], in experiment [6], in experiment [7] and in experiment [8] was inactive.

As to `COc1ccc2ncc(F)c(CCN3[C@@H]4CC[C@H]3CC(NCc3ccc5c(c3)OCCO5)C4)c2n1` (stereo not given in full), the figures for the growth inhibition in experiment [1] and in experiment [4] were 35% and 102% (active), respectively. The values for the inhibition in experiment [2] and in experiment [3] were 27% and -5%, respectively. Moreover, the outcome in experiment [5], in experiment [6], in experiment [7] and in experiment [8] was inactive.

With `Cc1nnsc1C(=O)Nc1ccc(-c2ccc(-c3nc4c(C)cccc4[nH]3)s2)cc1`, the results for the growth inhibition in experiment [1] and in experiment [4] were 61% (active) and 100% (active), respectively. Further, the inhibition in experiment [2] is 63% (active); in experiment [3], 2%. The result in experiment [5], in experiment [6], in experiment [7] and in experiment [8] was inactive.

On to `COc1cc(CCN(C)Cc2ccc(OC)c(OC)c2)ccc1NC(=O)c1cccc2c(=O)c3cccc(F)c3[nH]c12`, for which the growth inhibition was 26% in experiment [1] and 102% (active) in experiment [4]. The results for the inhibition in experiment [2] and in experiment [3] were 14% and 0%, respectively. The outcome in experiment [5], in experiment [6], in experiment [7] and in experiment [8] was inactive.

Turning to `CCOC(=O)NC1=NC(C)(C)N(OCc2cccc3c2ccc2ccccc23)C(NC(=O)OCC)=N1`, the growth inhibition in experiment [1] was 3%; in experiment [4], 98% (active). The values for the inhibition in experiment [2] and in experiment [3] were 3% and 4%, respectively. In addition, the result in experiment [5], in experiment [6], in experiment [7] and in experiment [8] was inactive.

For `O=c1cc(NCCCNCc2ccccc2-c2ccccc2)[nH]c2ccccc12`, the growth inhibition is 46% in experiment [1] and 88% (active) in experiment [4]. The results for the inhibition in experiment [2] and in experiment [3] were 0% and -1%, respectively. Moreover, the result in experiment [5], in experiment [6], in experiment [7] and in experiment [8] was inactive.

As for `Cn1nc(-c2ccc(NC(=O)Nc3cc(C(F)(F)F)ccc3F)c(F)c2)c2cnc(NCCCN3CCOCC3)nc21`, the values for the growth inhibition in experiment [1] and in experiment [4] were 62% (active) and 100% (active), respectively. In addition, the values for the inhibition in experiment [2] and in experiment [3] were 31% and 3%, respectively. The result in experiment [5], in experiment [6], in experiment [7] and in experiment [8] was inactive.

As to `CCCCN(CCCC)CCCCCCNc1c2ccccc2nc2ccccc12`, the values for the growth inhibition in experiment [1] and in experiment [4] were 87% (active) and 95% (active), respectively. The inhibition in experiment [2] was 49%; in experiment [3], 7%. Further, the outcome in experiment [5], in experiment [6], in experiment [7] and in experiment [8] was inactive.

With `N#Cc1cccc(NC(=O)Nc2ccc3c(c2)CCN(C2CCC2)CC3)c1`, the growth inhibition is 26% in experiment [1] and 91% (active) in experiment [4]. Besides, the inhibition was 22% in experiment [2] and -3% in experiment [3]. The outcome in experiment [5], in experiment [6], in experiment [7] and in experiment [8] was inactive.

Turning to `CCn1c(SCC(=O)Nc2cc(C(F)(F)F)ccc2Cl)nc2ccccc2c1=O`, the values for the growth inhibition in experiment [1] and in experiment [4] were 95% (active) and 93% (active), respectively. The inhibition in experiment [2] is 8%; in experiment [3], 3%. The outcome in experiment [5], in experiment [6], in experiment [7] and in experiment [8] was inactive.

Turning to `Cc1cnc(NCC2CCCCC2)nc1N[C@@H](CO)C(=O)Nc1ccccc1`, the growth inhibition was 56% (active) in experiment [1] and 83% (active) in experiment [4]. Moreover, the figures for the inhibition in experiment [2] and in experiment [3] were -1% and -3%, respectively. Besides, the outcome in experiment [5], in experiment [6], in experiment [7] and in experiment [8] was inactive.

For the molecule `COc1cc(Nc2nccc(N3CCC(NC(=O)C(C)c4ccc(Cl)cc4)C3)n2)cc(OC)c1OC` (stereo not given), the growth inhibition was 90% (active) in experiment [1] and 97% (active) in experiment [4]. For the same molecule, the inhibition is 2% in experiment [2] and -7% in experiment [3]. Also, the outcome in experiment [5], in experiment [6], in experiment [7] and in experiment [8] was inactive.

As to `Clc1ncnc2ncn(Cc3cccc(Br)c3)c12`, the growth inhibition is 56% (active) in experiment [1] and 91% (active) in experiment [4]. In addition, the inhibition in experiment [2] is -5%; in experiment [3] it was 3%. Besides, the result in experiment [5], in experiment [6], in experiment [7] and in experiment [8] was inactive.

Consider `COc1ccc2nccc(N3CCN(CCNCc4ccc5c(n4)NC(=O)CO5)CC3)c2n1`, for which the values for the growth inhibition in experiment [1] and in experiment [4] were 12% and 98% (active), respectively. The inhibition in experiment [2] was 10%; in experiment [3], 1%. Also, the outcome in experiment [5], in experiment [6], in experiment [7] and in experiment [8] was inactive.

Regarding `CC(=O)N(Cc1ccc(CC(C)NCCc2cccc(Cl)c2)cc1)Cc1ccc(CC(C)NCCc2cccc(Cl)c2)cc1` (stereo not given), the growth inhibition in experiment [1] was 94% (active); in experiment [4] it was 101% (active). Also, the inhibition in experiment [2] was 98% (active); in experiment [3] it was -4%. The outcome in experiment [5], in experiment [6], in experiment [7] and in experiment [8] was inactive.

In the case of `O=C(Nc1ccc(N2CCNCC2)nc1)c1oc(-c2ccccc2)nc1C(F)(F)F`, the growth inhibition in experiment [1] is 62% (active); in experiment [4], 100% (active). The inhibition is 7% in experiment [2] and 0% in experiment [3]. Moreover, the outcome in experiment [5], in experiment [6], in experiment [7] and in experiment [8] was inactive.

Consider `CC[C@H](C)CNC(=O)c1ccnc(-c2ccc(CNCCCc3ccccc3)cc2)c1`, for which the growth inhibition in experiment [1] is 84% (active); in experiment [4], 101% (active). Also, the inhibition in experiment [2] was 17%; in experiment [3], -4%. The result in experiment [5], in experiment [6], in experiment [7] and in experiment [8] was inactive.

For the molecule `Cc1ccc(Oc2ccc(NC(=O)CNc3ccccc3N3CCCC3=O)cc2)cc1`, the figures for the growth inhibition in experiment [1] and in experiment [4] were 97% (active) and 98% (active), respectively. Moreover, the inhibition in experiment [2] was 14%; in experiment [3] it was -5%. Also, the result in experiment [5], in experiment [6], in experiment [7] and in experiment [8] was inactive.
